The supplement of paper PMC12067093, “Discovery and optimisation of a covalent ligand for TRIM25 and its application to targeted protein ubiquitination” (Chemical Science, 2025)
Targets with the largest changes are over-represented here; the source holds about 21,000 in all.

Compound: CC1Cc2ccccc2N1C(=O)C1CCCN(C1)C(=O)CCl (mixture of isomers) [TRIM25 ligand 11 (diastereomer mixture)]
Assay: probe-labelled cysteine peptide fold change vs DMSO (competition) (log2 fold change); higher = less target engagement (more negative = stronger competition)
Settings: 50 µM; THP-1; incubation time: 4 h
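Further: competitive chemoproteomic profiling in live THP-1 cells with an iodoacetamide desthiobiotin (IA-DTB) probe, comparing probe-labelled peptide intensities in compound-treated cells against DMSO-treated controls.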

UniProt Q92621, sequence (Q92621 whole entry, looked up): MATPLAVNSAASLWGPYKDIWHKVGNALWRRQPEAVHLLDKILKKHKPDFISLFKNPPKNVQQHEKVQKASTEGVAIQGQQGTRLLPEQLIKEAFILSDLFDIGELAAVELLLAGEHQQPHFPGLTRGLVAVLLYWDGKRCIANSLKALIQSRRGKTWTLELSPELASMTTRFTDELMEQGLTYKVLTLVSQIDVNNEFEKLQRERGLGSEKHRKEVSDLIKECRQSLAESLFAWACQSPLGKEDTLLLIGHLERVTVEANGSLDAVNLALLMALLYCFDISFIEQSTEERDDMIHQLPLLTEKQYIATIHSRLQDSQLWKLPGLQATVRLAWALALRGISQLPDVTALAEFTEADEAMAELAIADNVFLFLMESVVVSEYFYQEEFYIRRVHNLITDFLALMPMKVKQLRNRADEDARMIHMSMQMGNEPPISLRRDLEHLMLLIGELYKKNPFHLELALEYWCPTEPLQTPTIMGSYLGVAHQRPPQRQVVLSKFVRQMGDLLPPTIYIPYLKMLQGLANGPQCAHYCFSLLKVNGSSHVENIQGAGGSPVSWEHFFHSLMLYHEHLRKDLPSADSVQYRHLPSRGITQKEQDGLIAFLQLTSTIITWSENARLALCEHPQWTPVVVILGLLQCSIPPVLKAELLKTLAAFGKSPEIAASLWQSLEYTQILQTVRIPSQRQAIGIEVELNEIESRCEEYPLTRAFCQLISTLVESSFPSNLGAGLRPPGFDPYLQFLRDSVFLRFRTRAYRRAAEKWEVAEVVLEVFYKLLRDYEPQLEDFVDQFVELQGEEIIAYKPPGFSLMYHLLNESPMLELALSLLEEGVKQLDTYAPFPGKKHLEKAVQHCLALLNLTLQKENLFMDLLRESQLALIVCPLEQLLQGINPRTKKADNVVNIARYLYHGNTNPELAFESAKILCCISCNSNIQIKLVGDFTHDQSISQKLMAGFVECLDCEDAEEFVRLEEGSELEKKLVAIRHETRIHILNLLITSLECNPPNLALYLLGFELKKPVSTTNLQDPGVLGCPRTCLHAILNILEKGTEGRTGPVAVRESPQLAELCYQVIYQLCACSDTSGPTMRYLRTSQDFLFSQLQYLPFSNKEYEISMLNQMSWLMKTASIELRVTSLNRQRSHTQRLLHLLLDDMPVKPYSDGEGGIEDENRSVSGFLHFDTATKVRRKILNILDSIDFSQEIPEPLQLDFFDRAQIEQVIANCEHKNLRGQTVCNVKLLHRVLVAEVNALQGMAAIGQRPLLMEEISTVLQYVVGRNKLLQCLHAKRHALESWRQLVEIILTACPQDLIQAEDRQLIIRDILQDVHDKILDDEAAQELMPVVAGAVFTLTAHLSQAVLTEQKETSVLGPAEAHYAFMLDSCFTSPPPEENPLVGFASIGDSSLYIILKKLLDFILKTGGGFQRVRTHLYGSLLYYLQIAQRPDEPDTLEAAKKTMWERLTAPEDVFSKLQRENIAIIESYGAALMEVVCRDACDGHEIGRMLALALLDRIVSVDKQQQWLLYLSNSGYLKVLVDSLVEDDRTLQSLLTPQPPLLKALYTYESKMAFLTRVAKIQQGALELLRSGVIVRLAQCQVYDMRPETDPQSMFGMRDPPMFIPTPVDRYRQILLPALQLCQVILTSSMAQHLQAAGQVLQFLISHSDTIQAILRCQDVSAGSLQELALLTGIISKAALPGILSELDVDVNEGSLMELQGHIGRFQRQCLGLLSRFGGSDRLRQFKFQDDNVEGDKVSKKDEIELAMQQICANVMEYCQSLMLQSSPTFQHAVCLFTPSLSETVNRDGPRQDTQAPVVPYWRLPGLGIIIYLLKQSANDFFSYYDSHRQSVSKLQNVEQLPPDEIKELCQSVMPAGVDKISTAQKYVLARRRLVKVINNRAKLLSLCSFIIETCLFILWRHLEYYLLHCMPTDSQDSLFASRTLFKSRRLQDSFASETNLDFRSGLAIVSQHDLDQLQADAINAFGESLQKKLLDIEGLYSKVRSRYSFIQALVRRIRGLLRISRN
UniProt P17568, sequence (P17568 whole entry, looked up): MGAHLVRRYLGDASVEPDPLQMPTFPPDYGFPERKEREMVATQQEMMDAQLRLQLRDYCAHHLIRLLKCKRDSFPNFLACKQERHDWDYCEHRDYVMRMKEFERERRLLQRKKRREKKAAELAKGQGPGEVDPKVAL
UniProt Q9ULX3, sequence (Q9ULX3 whole entry, looked up): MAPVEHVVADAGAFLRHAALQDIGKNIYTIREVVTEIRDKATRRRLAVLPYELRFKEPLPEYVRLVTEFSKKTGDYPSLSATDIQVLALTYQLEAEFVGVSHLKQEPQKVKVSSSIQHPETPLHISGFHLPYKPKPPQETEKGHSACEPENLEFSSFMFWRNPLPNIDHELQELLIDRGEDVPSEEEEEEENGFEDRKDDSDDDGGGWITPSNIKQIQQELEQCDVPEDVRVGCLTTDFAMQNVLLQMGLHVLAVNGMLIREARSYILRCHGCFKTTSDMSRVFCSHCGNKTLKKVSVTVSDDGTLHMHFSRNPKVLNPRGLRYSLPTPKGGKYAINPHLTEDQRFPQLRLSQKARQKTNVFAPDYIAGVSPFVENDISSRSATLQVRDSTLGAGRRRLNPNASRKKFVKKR
UniProt Q13177, sequence (Q13177 whole entry): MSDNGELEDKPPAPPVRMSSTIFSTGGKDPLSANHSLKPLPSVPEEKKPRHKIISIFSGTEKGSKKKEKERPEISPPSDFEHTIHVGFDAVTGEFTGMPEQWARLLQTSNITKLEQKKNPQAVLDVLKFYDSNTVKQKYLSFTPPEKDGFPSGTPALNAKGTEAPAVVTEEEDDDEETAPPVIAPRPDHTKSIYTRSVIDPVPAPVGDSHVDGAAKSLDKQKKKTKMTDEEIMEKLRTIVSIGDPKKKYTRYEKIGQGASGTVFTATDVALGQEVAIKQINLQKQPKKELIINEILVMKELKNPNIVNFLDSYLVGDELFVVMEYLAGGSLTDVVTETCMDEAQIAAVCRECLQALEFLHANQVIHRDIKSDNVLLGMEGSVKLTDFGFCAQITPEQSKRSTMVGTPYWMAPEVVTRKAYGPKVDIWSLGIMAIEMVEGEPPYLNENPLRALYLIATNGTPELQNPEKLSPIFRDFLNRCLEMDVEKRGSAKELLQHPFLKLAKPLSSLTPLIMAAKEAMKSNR
UniProt Q92597, sequence (Q92597 whole entry, looked up): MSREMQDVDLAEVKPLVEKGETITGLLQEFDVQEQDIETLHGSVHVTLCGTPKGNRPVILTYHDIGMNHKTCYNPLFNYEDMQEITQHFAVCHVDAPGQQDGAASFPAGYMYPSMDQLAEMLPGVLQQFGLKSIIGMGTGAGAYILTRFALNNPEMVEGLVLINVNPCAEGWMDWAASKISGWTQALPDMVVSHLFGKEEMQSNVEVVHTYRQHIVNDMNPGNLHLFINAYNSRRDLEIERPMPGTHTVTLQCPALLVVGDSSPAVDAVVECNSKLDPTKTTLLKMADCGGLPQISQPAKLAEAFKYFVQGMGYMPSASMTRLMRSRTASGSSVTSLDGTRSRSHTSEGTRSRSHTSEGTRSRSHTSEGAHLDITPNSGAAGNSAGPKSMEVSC
UniProt P57740, sequence (P57740 whole entry, looked up): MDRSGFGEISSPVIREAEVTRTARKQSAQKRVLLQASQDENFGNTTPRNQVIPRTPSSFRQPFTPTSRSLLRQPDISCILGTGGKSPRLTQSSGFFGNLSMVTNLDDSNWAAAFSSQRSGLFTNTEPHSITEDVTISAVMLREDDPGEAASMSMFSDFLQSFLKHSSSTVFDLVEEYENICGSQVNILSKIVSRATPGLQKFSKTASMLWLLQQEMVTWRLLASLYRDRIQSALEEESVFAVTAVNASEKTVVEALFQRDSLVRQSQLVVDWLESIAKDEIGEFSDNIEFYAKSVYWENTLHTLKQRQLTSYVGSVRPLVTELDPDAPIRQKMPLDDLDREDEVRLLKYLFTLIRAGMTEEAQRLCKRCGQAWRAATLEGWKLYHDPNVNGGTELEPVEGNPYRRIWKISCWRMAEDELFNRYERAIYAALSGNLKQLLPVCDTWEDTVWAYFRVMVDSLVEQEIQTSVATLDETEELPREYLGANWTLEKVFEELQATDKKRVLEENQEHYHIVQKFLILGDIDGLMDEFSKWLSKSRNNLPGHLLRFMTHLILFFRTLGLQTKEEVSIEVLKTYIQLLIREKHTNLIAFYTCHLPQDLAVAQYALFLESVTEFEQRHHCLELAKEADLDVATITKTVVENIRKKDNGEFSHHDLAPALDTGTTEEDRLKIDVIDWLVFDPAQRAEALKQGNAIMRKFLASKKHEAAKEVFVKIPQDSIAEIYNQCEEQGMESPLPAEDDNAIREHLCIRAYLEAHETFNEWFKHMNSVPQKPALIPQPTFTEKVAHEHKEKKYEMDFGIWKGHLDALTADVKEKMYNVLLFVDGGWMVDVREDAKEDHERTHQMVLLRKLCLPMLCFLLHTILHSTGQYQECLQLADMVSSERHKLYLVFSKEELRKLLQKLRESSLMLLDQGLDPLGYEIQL
UniProt Q9NQR4, sequence (Q9NQR4 whole entry, looked up): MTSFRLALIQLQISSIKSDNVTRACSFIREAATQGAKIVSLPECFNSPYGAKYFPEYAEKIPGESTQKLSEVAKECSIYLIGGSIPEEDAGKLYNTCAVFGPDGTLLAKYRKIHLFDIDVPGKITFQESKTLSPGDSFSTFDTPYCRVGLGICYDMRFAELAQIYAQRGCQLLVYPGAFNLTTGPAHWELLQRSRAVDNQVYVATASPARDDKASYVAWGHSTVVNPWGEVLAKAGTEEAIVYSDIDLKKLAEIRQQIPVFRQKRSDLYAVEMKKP
UniProt Q9BRP1, sequence (Q9BRP1 whole entry, looked up): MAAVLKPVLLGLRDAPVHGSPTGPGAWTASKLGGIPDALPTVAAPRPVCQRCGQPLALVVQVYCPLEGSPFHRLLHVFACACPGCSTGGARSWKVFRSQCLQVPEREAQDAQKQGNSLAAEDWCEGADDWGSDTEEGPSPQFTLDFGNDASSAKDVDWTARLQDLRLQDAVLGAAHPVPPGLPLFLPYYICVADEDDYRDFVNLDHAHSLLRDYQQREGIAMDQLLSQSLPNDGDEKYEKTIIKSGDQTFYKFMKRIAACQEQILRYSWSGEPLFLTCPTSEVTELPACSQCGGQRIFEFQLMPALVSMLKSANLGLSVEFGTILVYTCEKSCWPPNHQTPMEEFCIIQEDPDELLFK

Row | Target | probe-labelled cysteine peptide fold change
1 | P4HB_P07237_312_ILEFFGLKKEECPAVR (UniProt P07237) | -0.501
2 | NOL9_Q5SY16_219_WSMQNFSPQCSIVLLEHLK (UniProt Q5SY16) | 0.0078
3 | PARP1_P09874_845_IEREGECQR (UniProt P09874) | 0.129
4 | NOL10_Q9BSC4_147_DFSYHYPSCDLYFVGASSEVYR (UniProt Q9BSC4) | -0.299
5 | OCIAD2_Q56VL3_106_VSYIGVCQSK (UniProt Q56VL3) | 0.116
6 | OAS3_Q9Y6K5_350_AGCSGLGHPIQLDPNQK (UniProt Q9Y6K5) | -0.0671
7 | PAFAH1B1_P43034_281_EHEHVVECISWAPESSYSSISEATGSETK (UniProt P43034) | 0.158
8 | PAK2_Q13177_352_ECLQALEFLHANQVIHR (UniProt Q13177) | 0.223
9 | NIT2_Q9NQR4_153_VGLGICYDMR (UniProt Q9NQR4) | -1.18
10 | NOC4L_Q9BVI4_509_KGPEPVPLEFIPAQGLLGRPGELCAQHFTLS (UniProt Q9BVI4) | -0.199
11 | NVL_O15381_803_EASICALR (UniProt O15381) | 0.175
12 | PDLIM7_Q9NR12_370_MTWHVHCFTCAACK (UniProt Q9NR12) | 0.119
13 | PCBP1_Q15365_293_GYWASLDASTQTTHELTIPNNLIGCIIGR (UniProt Q15365) | -0.174
14 | NUP205_Q92621_1032_TCLHAILNILEK (UniProt Q92621) | -0.0819
15 | ORC3_Q9UBD5_158_LISQLMDCCVDIK (UniProt Q9UBD5) | -0.134
16 | NUS1_Q96E22_235_QKRPTDLDVDTLASLLSSNGCPDPDLVLK (UniProt Q96E22) | -0.641
17 | P4HB_P07237_397+400_NVFVEFYAPWCGHCK (UniProt P07237) | -0.34
18 | NDRG1_Q92597_289_MADCGGLPQISQPAK (UniProt Q92597) | -0.0335
19 | NFX1_Q12986_295_STCDSENLAVINK (UniProt Q12986) | -0.0282
20 | PAFAH1B2_P68402_206_ICKPLHELIMQLLEETPEEK (UniProt P68402) | -0.692

Row | Target | probe-labelled cysteine peptide fold change
21 | NLRX1_Q86UT6_713_CTVVAAVLGSGR (UniProt Q86UT6) | 0.223
22 | PABPC4_Q13310-3_488_VGSECPDR (UniProt Q13310) | -0.166
23 | PDCD2L_Q9BRP1_191_LQDAVLGAAHPVPPGLPLFLPYYICVADEDDYRDFVNLDHAHSLLR (UniProt Q9BRP1) | 0.29
24 | PATZ1_Q9HBE1_297_EAGILPCGLCGK (UniProt Q9HBE1) | -0.0723
25 | PDF_Q9HBH1_222_IIQHEMDHLQGCLFIDK (UniProt Q9HBH1) | 0.0675
26 | NEK1_Q96PY6_276_FLSPQLIAEEFCLK (UniProt Q96PY6) | 0.161
27 | NDUFB10_O96000_119_EGQNYQQNCIK (UniProt O96000) | -0.0614
28 | PAICS_P22234_100_CGETAFIAPQCEMIPIEWVCR (UniProt P22234) | 0.1
29 | NOB1_Q9ULX3_147_GHSACEPENLEFSSFMFWR (UniProt Q9ULX3) | -0.119
30 | NOP58_Q9Y2X3_106_LNLSCIHSPVVNELMR (UniProt Q9Y2X3) | 0.12
31 | PDPR_Q8NCN5_357_LVNCPETFTPDMR (UniProt Q8NCN5) | 0.18
32 | NUP107_P57740_749_EHLCIR (UniProt P57740) | 0.0884
33 | NF1_P21359_1016_LCQLVEVMMAR (UniProt P21359) | 0.181
34 | NDUFB7_P17568_90_HDWDYCEHR (UniProt P17568) | 0.191
35 | NUP160_Q12769_529_NLQQEFWCK (UniProt Q12769) | 0.177
36 | OPLAH_O14841_1053_DIPLNQGCLAPVR (UniProt O14841) | 0.136
37 | NLRX1_Q86UT6_259_LAGTGLCSDPEEPQEPAAIIVNLLR (UniProt Q86UT6) | -0.746
38 | NUP160_Q12769_1042_QLVVVLCER (UniProt Q12769) | 0.0629
39 | NOP2_P46087_393_ILDMCCAPGGK (UniProt P46087) | -0.0998
40 | PARP4_Q9UKK3_1099_LLVYGFIPHCTQATLCALIQEK (UniProt Q9UKK3) | -0.243
